Laboratory results taken from PubChem BioAssay (NCATS).
Values joined by “and” are separate entries in the source; they are usually repeats but may differ in a detail not shown here. Equal values may be shown once. Inconclusive results are not listed. A structure can be active in one record and inactive in another. Active and inactive are the calls of the source. The call rests on the fitted dose curve; in most records, active means well fitted curve in the direction sought with a large enough effect; inconclusive means small, poorly fitted or top-dose-only effect, or another doubt; inactive means no such curve, though single readings can be large; an effect the other way counts as inactive or inconclusive.

Experiments:
[1] = biological target: Alpha-galactosidase A (Homo sapiens) (UniProt P06280); test: Counterscreen for Glucocerebrosidase Inhibitors: qHTS Assay for Human alpha-Galactosidase at pH 4.5 (AID 992)
Chain of Alpha-galactosidase A (Homo sapiens) (P06280 whole entry, looked up): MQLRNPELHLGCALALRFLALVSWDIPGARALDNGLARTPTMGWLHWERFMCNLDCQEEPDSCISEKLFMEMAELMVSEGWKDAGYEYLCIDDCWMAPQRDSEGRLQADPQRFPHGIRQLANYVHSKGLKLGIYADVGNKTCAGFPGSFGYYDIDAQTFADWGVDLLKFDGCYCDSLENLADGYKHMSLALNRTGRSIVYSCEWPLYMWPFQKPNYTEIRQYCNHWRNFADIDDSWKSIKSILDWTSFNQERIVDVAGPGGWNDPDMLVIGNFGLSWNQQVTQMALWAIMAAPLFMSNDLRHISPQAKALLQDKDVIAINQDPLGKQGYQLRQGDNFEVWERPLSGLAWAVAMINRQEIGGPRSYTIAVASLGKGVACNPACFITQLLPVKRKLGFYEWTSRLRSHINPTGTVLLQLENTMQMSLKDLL
Summary of the method: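 Human enzyme (2 nM) with 80 uM 4-methylumbelliferyl alpha-D-galactopyranoside in 50 mM citric acid, 0.005% Tween-20, pH 4.5, 20 min at room temperature. Compounds 0.7 nM–77 uM; fluorescence Ex 365/Em 440 after pH 10 stop; AC50 from Hill fits.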

[2] = biological target: alpha-glucosidase (Oryza sativa, rice) (UniProt Q653V4); test: Counterscreen for Glucocerebrosidase Inhibitors: qHTS Assay for Rice alpha-Glucosidase at pH 5.0 (AID 997)
Summary of the method: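 Rice alpha-glucosidase (4 nM final) with 400 uM 4-methylumbelliferyl-alpha-D-glucopyranoside in citrate buffer pH 5.0, 20 min at room temperature, stopped at pH 10; fluorescence 365/440 nm, compounds 0.7 nM–77 uM, AC50 from Hill fits.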

[3] = biological target: Alpha-galactosidase (Coffea arabica) (UniProt Q42656); test: Counterscreen for Glucocerebrosidase Inhibitors: qHTS Assay for Coffee Bean alpha-Galactosidase at pH 5.9 (AID 998)
Chain of Alpha-galactosidase (Coffea arabica) (Q42656 whole entry, looked up): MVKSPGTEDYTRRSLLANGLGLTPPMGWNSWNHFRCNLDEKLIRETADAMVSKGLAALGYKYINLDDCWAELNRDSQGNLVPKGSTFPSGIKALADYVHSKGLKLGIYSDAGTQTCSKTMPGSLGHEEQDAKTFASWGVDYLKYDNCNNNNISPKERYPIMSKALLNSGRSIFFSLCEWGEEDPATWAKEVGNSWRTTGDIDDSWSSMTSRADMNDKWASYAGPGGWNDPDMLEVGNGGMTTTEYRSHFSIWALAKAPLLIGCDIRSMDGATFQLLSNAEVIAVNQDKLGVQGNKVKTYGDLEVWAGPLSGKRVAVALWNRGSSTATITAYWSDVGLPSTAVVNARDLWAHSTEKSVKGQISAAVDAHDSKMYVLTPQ
Summary of the method: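 Green coffee bean enzyme (2 nM final) was incubated with compounds (0.7 nM–77 uM) and 4-methylumbelliferyl alpha-D-galactopyranoside (80 uM) in citrate buffer pH 5.9, 20 min at room temperature. High-pH stop; fluorescence 365/440 nm; AC50 from Hill fits.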

[4] = Counterscreen for APE1 Inhibitors: Fluorescent Dye Displacement Validation Assay (AID 1707)
Summary of the method: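 Thiazole Orange (250 nM) bound to 50 nM TAMRA-labelled dsDNA with tetrahydrofuran abasic site; displacement by DNA-binding compounds lowers fluorescence. Buffer 50 mM Tris-HCl pH 7.5, 50 mM NaCl, 2 mM MgCl2, 0.01% Tween-20; endpoint read at 480/540 nm.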

[5] = biological target: Endonuclease 4 (Escherichia coli (strain K12)) (UniProt P0A6C1); test: Counterscreen for APE1 Inhibitors: qHTS Validation Assay for Inhibitors of Endonuclease IV (AID 1708)
Summary of the method: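 Concentration-response counterscreen run identically to the APE1 assay: 15 min room-temperature preincubation of 2 nM enzyme with compound, reaction started with 50 nM quenched abasic DNA, progress taken from kinetic fluorescence.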

[6] = Cell Viability - LYMP2-007 (AID 979);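 further: cells exposed to compound for 24 h before reading; nearly all actives have a fitted effect of over 60% in size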; further: potency means the concentration at half of the fitted maximal effect
Summary of the method: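 Human lymphoblastoid LYMP2-007 cells (2500/well) preincubated 5 h at 37 C, then treated 24 h at 37 C in complete medium. Viability by CellTiter-Glo ATP luminescence after 30 min at room temperature; AC50 from Hill fits.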

[7] = Cell Viability - LYMP2-008 (AID 980); further: nearly all actives have a fitted effect of over 60% in size; further: potency means the concentration at half of the fitted maximal effect
Summary of the method: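 LYMP2-008 lymphoblastoid cells (2500/well) plated 5 h, then treated 24 h at 37 C in complete medium. Viability read as intracellular ATP by CellTiter-Glo luminescence after 30 min at room temperature; AC50 from Hill fits.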

[8] = Cell Viability - LYMP2-010 (AID 981); further: nearly all actives have a fitted effect of over 55% in size; further: potency means the concentration at half of the fitted maximal effect
Summary of the method: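 Human lymphoblastoid LYMP2-010 cells (2500/well) treated 24 h at 37 C in complete medium; viability read as intracellular ATP by CellTiter-Glo luminescence. AC50 from Hill fits of concentration-response data; tetraoctylammonium bromide positive control.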

[9] = Cell Viability - LYMP2-012 (AID 982);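 further: cellular ATP by luciferase luminescence where a drop means cytotoxicity; cells exposed to compound for one day before reading; nearly all actives have a fitted effect of over 55% in size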; further: potency means the concentration at half of the fitted maximal effect
[10] = Cell Viability - LYMP2-014 (AID 983); further: nearly all actives have a fitted effect of over 50% in size; further: potency means the concentration at half of the fitted maximal effect
Summary of the method: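 LYMP2-014 human lymphoblastoid cells, 2500/well, treated 24 h at 37 C in complete medium; viability by CellTiter-Glo ATP luminescence after 30 min at room temperature. AC50 from Hill fits of qHTS concentration-response; tetraoctylammonium bromide positive control.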

[11] = Cell Viability - LYMP2-018 (AID 985);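 further: compound exposure lasted 24 hr at 37 °C; nearly all actives have a fitted effect of over 50% in size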; further: potency means the concentration at half of the fitted maximal effect
Summary of the method: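 Human lymphoblastoid LYMP2-018 cells, 2500/well, settled 5 hr at 37 C then exposed to compound 24 hr at 37 C; intracellular ATP measured by CellTiter-Glo luminescence. AC50 from Hill-equation concentration-response fits.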

[12] = Cell Viability - LYMP2-020 (AID 986); further: nearly all actives have a fitted effect of over 55% in size; further: potency means the concentration at half of the fitted maximal effect
Summary of the method: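 Human lymphoblastoid LYMP2-020 cells (2500/well) preincubated 5 h at 37 C, then treated 24 h at 37 C. Viability measured as intracellular ATP by CellTiter-Glo luminescence after 30 min at room temperature; AC50 from Hill fits.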

[13] = Cell Viability - LYMP2-022 (AID 987); further: nearly all actives have a fitted effect of over 55% in size; further: potency means the concentration at half of the fitted maximal effect
Summary of the method: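 LYMP2-022 lymphoblastoid cells (2500/well, complete medium) were treated with compounds for 24 hours at 37 C; intracellular ATP was then read by CellTiter-Glo luminescence after 30 min at room temperature. AC50 values were derived from Hill-equation fits.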

[14] = Cell Viability - LYMP2-024 (AID 988); further: nearly all actives have a fitted effect of over 60% in size; further: potency means the concentration at half of the fitted maximal effect
Summary of the method: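 Human lymphoblastoid LYMP2-024 cells (2500/well) rested 5 hr, then treated with compound for 24 hr at 37 C in complete medium. Viability was measured as intracellular ATP by CellTiter-Glo luminescence. AC50 values came from Hill-equation fits.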

[15] = Cell Viability - LYMP2-026 (AID 989); further: nearly all actives have a fitted effect of over 50% in size; further: potency means the concentration at half of the fitted maximal effect
Summary of the method: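 Human lymphoblastoid LYMP2-026 cells, 2500/well, exposed to compound 24 h at 37 C in complete medium. Viability as intracellular ATP by CellTiter-Glo luminescence; AC50 from Hill fits of qHTS concentration-response.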

[16] = Cell Viability - LYMP1-002 - Assay at 24 hr (AID 993); further: potency means the concentration at half of the fitted maximal effect
Summary of the method: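 Human lymphoblastoid LYMP1-002 cells (2500/well) treated 24 h at 37 °C; viability as intracellular ATP by CellTiter-Glo luminescence. Tetraoctylammonium bromide as positive control; AC50 from Hill-equation fits of qHTS concentration-response.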

[17] = Cell Viability - LYMP1-002 - Assay at 40 hr (AID 994); further: nearly all actives have a fitted effect of over 60% in size; further: potency means the concentration at half of the fitted maximal effect
Summary of the method: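 LYMP1-002 human lymphoblastoid cells (2500/well, complete medium) were treated with compounds for 40 hr at 37 C. Intracellular ATP was measured by CellTiter-Glo luminescence, and AC50 values came from Hill-equation fits of concentration-response data; tetraoctylammonium bromide was the positive control.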

Measured: Potency

CN1CCc2cc(O)cc3c2[C@H]1Cc1ccc(O)c(O)c1-3
inactive: [1] | [2] | [3]

C[N+]1(C)C2CCC1CC(OC(=O)c1c[nH]c3ccccc13)C2 (stereo not given)
inactive: [4] | [5]

O=Cc1ccco1
not listed: [1] | [2] | [3] | [4] | [5]
inactive: all other assays above

ClC(Cl)(Cl)Cl
not listed: [1] | [2] | [3] | [4] | [5]
inactive: all other assays above

ClCC1CO1 (stereo not given)
inactive: [6] | [7] | [8] | [9] | [12] | [15] | [16] | [17]

[O]=[Cr](=[O])([OH])[O][Cr](=[O])(=[O])[OH]
inactive and 39.8 µM (active): [17]
active: [6] 10 µM and 12.6 µM and 7.94 µM | [7] 12.6 µM and 10 µM | [8] 10 µM and 7.94 µM | [9] 12.6 µM and 15.8 µM and 7.94 µM | [10] 12.6 µM and 15.8 µM and 10 µM | [11] 7.94 µM and 12.6 µM | [12] 15.8 µM and 10 µM | [13] 10 µM and 12.6 µM and 7.94 µM | [14] 12.6 µM and 15.8 µM and 10 µM | [15] 15.8 µM and 20 µM and 12.6 µM
inactive: [16]

[O]=[Cd]
not listed: [1] | [2] | [3] | [4] | [5]
inactive: all other assays above

CCn1cnc2c(Nc3cccc(Cl)c3)nc(N[C@@H]3CCCC[C@@H]3N)nc21
inactive: [4] | [5]

C[N+](C)(C)CCOC(=O)CBr
inactive: [1] | [2] | [3] | [4] | [5]

C[C@]12CCC(=O)C[C@@H]1CC[C@@H]1[C@@H]2CC[C@]2(C)[C@@H](O)CC[C@@H]12
not listed: [1] | [2] | [3] | [4] | [5]
inactive: all other assays above

C=CCN1CC[C@]23c4c5ccc(O)c4O[C@@H]2/C(=N/N=C2\CC[C@@]4(O)C6Cc7ccc(O)c8c7[C@@]4(CCN6CC=C)[C@@H]2O8)CC[C@@]3(O)C1C5
inactive: [4] | [5]

COC1=CC(=O)O[C@@H](/C=C/c2ccccc2)C1
not listed: [1] | [2] | [3] | [4] | [5]
inactive: all other assays above

CC(C)Nc1ccc(Nc2ccccc2)cc1
active: [6] 25.1 µM | [7] 39.8 µM | [8] 25.1 µM | [9] 25.1 µM | [10] 39.8 µM | [11] 20 µM | [12] 25.1 µM | [13] 15.8 µM | [14] 12.6 µM | [15] 39.8 µM | [16] 31.6 µM | [17] 50.1 µM

Clc1ccc(N2C[C@H]3CC[C@@H](C2)N3)nn1
inactive: [1] | [2] | [3]

Oc1cc(Cl)c(Cl)cc1Cl
not listed: [1] | [2] | [3] | [4] | [5] | [14]
inactive: all other assays above

CC(C)CCON=O
not listed: [1] | [2] | [3] | [4] | [5]
inactive: all other assays above

O=C(O)C(Cl)(Cl)Cl
not listed: [1] | [2] | [3] | [4] | [5]
inactive: all other assays above

[Cl-].[Cl-].[Hg+2]
active: [6] 6.31 µM | [8] 0.316 µM | [10] 12.6 µM | [11] 5.01 µM | [12] 3.16 µM | [14] 0.398 µM | [15] 20 µM | [16] 1.26 µM | [17] 3.16 µM

C=CCN=C=S
not listed: [1] | [2] | [3] | [4] | [5]
inactive: all other assays above
